Results from PubChem BioAssay (NCATS).
Unmarked numbers belong to inactive results. Results filed as inconclusive are left out. Where a call stands in place of a potency, no number is given. Active and inactive are the calls of the source. Unless noted, calls come from the whole dose curve; as a rule, active = well fitted curve in the direction sought with a large enough effect; inconclusive = small, poorly fitted or top-dose-only effect, or another doubt; inactive = no such curve, though single readings can be large; an effect the other way counts as inactive or inconclusive.

Columns and labels:
[1] = molecular target: Rap guanine nucleotide exchange factor 3 (Homo sapiens) (UniProt O95398); assay: Confirmatory qHTS for antagonist of cAMP-regulated guanine nucleotide exchange factor 3 (EPAC1) (AID 1645880); details: EPAC1 Rap1B-BODIPY-GDP exchange, fluorescence; activity, negative = inhibition: at 115 µM (top of the series); note: nearly all actives have a fitted effect of over 55% in size
Sequence of Rap guanine nucleotide exchange factor 3 (Homo sapiens) (O95398 whole entry, looked up): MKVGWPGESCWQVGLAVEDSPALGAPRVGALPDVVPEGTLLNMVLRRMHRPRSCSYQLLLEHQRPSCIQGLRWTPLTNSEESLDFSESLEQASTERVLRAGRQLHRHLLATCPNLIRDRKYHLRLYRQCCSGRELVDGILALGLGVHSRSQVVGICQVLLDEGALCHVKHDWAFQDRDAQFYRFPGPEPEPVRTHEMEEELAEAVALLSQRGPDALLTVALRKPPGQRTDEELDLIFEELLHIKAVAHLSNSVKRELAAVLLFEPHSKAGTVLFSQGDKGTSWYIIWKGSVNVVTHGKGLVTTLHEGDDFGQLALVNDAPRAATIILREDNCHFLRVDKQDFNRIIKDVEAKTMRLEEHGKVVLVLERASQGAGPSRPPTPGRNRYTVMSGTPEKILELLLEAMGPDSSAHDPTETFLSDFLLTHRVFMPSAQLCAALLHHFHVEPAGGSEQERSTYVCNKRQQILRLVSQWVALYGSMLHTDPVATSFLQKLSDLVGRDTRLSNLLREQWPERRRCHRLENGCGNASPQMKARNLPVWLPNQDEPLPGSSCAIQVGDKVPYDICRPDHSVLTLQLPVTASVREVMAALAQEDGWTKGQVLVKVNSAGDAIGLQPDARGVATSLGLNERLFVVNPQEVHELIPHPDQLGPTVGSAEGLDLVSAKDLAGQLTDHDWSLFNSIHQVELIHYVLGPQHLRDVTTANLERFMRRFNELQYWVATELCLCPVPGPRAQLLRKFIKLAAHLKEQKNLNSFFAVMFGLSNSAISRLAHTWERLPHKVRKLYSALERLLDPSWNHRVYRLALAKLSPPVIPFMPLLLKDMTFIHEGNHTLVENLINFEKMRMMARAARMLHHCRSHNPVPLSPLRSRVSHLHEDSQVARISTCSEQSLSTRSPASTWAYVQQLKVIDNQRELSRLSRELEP
How it was run: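 Released BODIPY-GDP fluoresces less than Rap1-bound BODIPY-GDP; the signal is followed at 480/540 nm at 5-min intervals over 30 min, after 5 min at room temperature. Reactions contain 100 nM EPAC1, 250 nM RAP1B-BODIPY-GDP and 50 uM GDP; results are normalized to ATA and DMSO.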

[2] = molecular target: Rap guanine nucleotide exchange factor 4 (Homo sapiens) (UniProt Q8WZA2); assay: Confirmatory qHTS for agonist of cAMP-regulated guanine nucleotide exchange factor 4 (EPAC2) (AID 1645884);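 note: nucleotide exchange releases bodipy-GDP from Rap1 and this lowers its fluorescence; nearly all actives have a fitted effect of over 65% in size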; note: potency is the fitted concentration of half-maximal effect
Sequence of Rap guanine nucleotide exchange factor 4 (Homo sapiens) (Q8WZA2 whole entry, looked up): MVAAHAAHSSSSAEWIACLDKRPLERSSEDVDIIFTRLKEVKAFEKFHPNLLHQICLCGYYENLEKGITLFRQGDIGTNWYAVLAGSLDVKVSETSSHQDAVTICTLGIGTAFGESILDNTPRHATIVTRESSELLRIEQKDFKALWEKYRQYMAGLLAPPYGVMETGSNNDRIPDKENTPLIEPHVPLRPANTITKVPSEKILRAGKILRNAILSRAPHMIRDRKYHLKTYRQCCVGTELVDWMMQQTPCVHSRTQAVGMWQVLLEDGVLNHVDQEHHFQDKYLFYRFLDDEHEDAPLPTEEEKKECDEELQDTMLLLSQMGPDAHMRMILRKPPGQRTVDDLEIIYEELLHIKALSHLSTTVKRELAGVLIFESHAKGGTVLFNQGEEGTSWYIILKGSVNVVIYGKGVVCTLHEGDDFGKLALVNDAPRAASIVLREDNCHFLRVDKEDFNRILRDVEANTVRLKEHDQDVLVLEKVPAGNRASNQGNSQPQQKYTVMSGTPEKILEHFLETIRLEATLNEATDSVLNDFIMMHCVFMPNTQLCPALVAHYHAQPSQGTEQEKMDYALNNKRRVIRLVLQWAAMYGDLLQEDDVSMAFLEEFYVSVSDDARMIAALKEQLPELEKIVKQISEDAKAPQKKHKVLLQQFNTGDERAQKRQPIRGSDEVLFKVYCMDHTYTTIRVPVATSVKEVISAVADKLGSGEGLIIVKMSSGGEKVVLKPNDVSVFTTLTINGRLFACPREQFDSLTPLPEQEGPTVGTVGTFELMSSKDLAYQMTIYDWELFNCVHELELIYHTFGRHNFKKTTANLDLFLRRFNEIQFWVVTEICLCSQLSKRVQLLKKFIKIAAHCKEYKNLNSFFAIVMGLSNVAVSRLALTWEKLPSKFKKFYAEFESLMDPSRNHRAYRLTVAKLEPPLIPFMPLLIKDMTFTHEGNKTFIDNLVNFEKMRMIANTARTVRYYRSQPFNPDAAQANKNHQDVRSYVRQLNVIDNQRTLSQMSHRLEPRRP

[3] = molecular target: Rap guanine nucleotide exchange factor 3 (Homo sapiens) (UniProt O95398); assay: Counterscreen qHTS for antagonist of cAMP-regulated guanine nucleotide exchange factor 3 (EPAC1) (AID 1645888)
How it was run: (§1)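 Rap1B–BODIPY-GDP (250 nM) with 50 uM GDP; compounds pin-transferred to 9.74 nM–152 uM final (activator) or from 7.32 nM upwards (inhibitor). Fluorescence Ex/Em 480/540 nm read at 5 and 30 min, then after adding cAMP or buffer, at room temperature.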

[4] = molecular target: Rap guanine nucleotide exchange factor 4 (Homo sapiens) (UniProt Q8WZA2); assay: Confirmatory qHTS for antagonist of cAMP-regulated guanine nucleotide exchange factor 4 (EPAC2) (AID 1645885); note: nearly all actives have a fitted effect of over 25% in size; note: potency is the fitted concentration of half-maximal effect
[5] = molecular target: Rap guanine nucleotide exchange factor 3 (Homo sapiens) (UniProt O95398); assay: Counterscreen qHTS for agonist of cAMP-regulated guanine nucleotide exchange factor 3 (EPAC1) (AID 1645889); note: nearly all actives have a fitted effect of over 40% in size; note: potency is the fitted concentration of half-maximal effect
How it was run: as §1

[6] = molecular target: Tumor susceptibility gene 101 protein (Homo sapiens) (UniProt Q99816); assay: qHTS Assay for Iinhibitors of HIV-1 Budding by Blocking the Interaction of PTAP/TSG101: Hit Validation (AID 651600); note: nearly all actives have a fitted effect of over 70% in size; note: potency is the fitted concentration of half-maximal effect
Sequence of Tumor susceptibility gene 101 protein (Homo sapiens) (Q99816 whole entry, looked up, the tested form may be a part): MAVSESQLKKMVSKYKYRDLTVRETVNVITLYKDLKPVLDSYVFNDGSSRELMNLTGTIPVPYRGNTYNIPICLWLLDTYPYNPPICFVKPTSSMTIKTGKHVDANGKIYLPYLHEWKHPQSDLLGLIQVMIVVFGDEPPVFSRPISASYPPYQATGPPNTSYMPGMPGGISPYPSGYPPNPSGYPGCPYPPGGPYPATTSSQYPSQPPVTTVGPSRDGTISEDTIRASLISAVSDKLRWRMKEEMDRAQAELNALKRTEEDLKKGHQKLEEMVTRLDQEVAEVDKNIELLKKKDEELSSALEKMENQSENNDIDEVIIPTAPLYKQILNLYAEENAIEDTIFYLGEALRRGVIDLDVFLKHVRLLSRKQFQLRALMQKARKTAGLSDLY
How it was run: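 Tsg101 binding domain 10 uM + FITC-PTAP peptide 50 nM (final), 10 mM HEPES pH 7.5/0.15 M NaCl/0.01% Tween 20/3 mM EDTA/0.1 mM TCEP; 20 min RT; FP read, FITC filters.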

[7] = Stat Signaling Pathway (AID 446; active = well fitted curve in either direction with a large enough effect, not every such curve was filed as active;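 note: ME-180 cervical cancer cells given 40 pM IL-6 alongside compound; SIE-controlled beta-lactamase reporter measured as 460/530 nm FRET emission ratio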)
How it was run: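 Emission at 460 and 530 nm (excitation 405 nm) reports SIE-controlled beta-lactamase in ME-180 cells. Cells received compound with 40 pM IL-6 for 5 hrs at 37 C; data scaled between 300 pM IL-6 and 125 nM JAK-inhibitor controls.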

[8] = molecular target: Glucocorticoid receptor (Homo sapiens) (UniProt P04150); assay: GR-GFP Redistribution (AID 450;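 active = compounds whose dose series gives a full or clear partial fitted curve of increased nuclear translocation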; note: potency is the fitted concentration of half-maximal effect); details: U2OS GR-GFP nuclear translocation, laser cytometry, 2 h
Sequence of Glucocorticoid receptor (Homo sapiens) (P04150 whole entry, looked up): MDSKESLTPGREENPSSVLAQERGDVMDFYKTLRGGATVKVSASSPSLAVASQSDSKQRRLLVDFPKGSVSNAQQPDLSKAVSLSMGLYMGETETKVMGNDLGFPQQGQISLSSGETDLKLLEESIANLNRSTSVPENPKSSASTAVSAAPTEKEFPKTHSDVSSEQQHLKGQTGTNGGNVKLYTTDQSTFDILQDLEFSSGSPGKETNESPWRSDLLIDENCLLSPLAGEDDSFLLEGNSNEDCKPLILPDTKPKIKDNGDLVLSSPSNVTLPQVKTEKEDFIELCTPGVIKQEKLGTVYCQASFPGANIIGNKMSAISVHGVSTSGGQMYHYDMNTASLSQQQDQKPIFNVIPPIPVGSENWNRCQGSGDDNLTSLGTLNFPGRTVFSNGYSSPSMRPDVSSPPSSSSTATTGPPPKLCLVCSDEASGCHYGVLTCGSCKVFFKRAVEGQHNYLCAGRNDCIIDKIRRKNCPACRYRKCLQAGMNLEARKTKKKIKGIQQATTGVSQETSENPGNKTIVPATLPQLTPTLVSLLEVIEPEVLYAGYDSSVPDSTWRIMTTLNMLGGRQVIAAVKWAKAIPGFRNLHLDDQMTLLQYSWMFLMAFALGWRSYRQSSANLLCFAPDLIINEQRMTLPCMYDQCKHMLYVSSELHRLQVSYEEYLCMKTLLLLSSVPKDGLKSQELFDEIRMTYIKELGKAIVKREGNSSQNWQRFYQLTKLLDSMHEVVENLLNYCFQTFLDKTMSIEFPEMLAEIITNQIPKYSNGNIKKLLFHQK

**Q.** For `O=C1CSC(c2ccc(Cl)c(Cl)c2)N1c1nccs1` (stereo not given), which Potency [1] is on record?
**A.** inactive

**Q.** What about the Potency [2] of the same compound?
**A.** inactive

**Q.** What about the Potency [3] of the same compound?
**A.** inactive

**Q.** Which Potency [1] does the source give for `Cc1cc(/C=C2\SC(=S)N(C)C2=O)c(C)n1-c1ccccc1O` here?
**A.** inactive

**Q.** And the Potency [2]?
**A.** 100 µM (active)

**Q.** What about the Potency [4] of the same compound?
**A.** inactive

**Q.** What about the Potency [5] of the same compound?
**A.** 89.1 µM (active)

**Q.** Which Potency [6] does the source give for `Oc1ccc2nnc3c(Br)cnn3c2c1` here?
**A.** 16.3 µM (active)

**Q.** What about the Potency [1] of the same compound?
**A.** inactive

**Q.** And the Potency [2]?
**A.** 112 µM (active)

**Q.** What about the Potency [4] of the same compound?
**A.** inactive

**Q.** And the Potency [3]?
**A.** inactive

**Q.** With `CNc1ccc2c3c(cccc13)C(=O)N(C)C2=O` as the compound, how does the Potency [6] read?
**A.** 2.06 µM (active)

**Q.** What about the Potency [1] of the same compound?
**A.** inactive

**Q.** And the Potency [2]?
**A.** 112 µM (active)

**Q.** And the Potency [4]?
**A.** 84.9 µM (active)

**Q.** What does the source list for `CCC1(c2ccccc2)NC(=O)N(CC(=O)Nc2ccc(OC)nc2)C1=O` (stereo not given)?
**A.** Potency [6]: 18.3 µM (active); Potency [1]: inactive; activation [2]: 15.1% [at 17.1 µM, percent relative to cAMP agonist control]; Potency [4]: inactive; activity change, negative = inhibition [3]: -15.6% [at 30.8 µM]; activation [5]: 14.8% [at 30.8 µM]

**Q.** Which Potency [1] does the source give for `COCCn1c2nc(=O)n(-c3ccccc3)c(=O)c-2nc2ccccc21` here?
**A.** inactive

**Q.** What about the Potency [2] of the same compound?
**A.** 100 µM (active)

**Q.** And the Potency [4]?
**A.** 75.7 µM (active)

**Q.** What about the Potency [5] of the same compound?
**A.** 39.8 µM (active)

**Q.** With `Cc1ccc(OCc2nc3ccccc3n2CC(C)C)cc1` as the compound, how does the Potency [1] read?
**A.** inactive

**Q.** What about the Potency [2] of the same compound?
**A.** inactive

**Q.** And the Potency [4]?
**A.** inactive

**Q.** What about the Potency [5] of the same compound?
**A.** inactive

**Q.** Which Potency [1] does the source give for `CCOC(=O)C1=C(C)NC(SC)=C(C#N)C1CC(C)C` (stereo not given) here?
**A.** inactive

**Q.** What about the Potency [2] of the same compound?
**A.** inactive

**Q.** And the Potency [4]?
**A.** inactive

**Q.** What about the Potency [5] of the same compound?
**A.** inactive

**Q.** Which Potency [1] does the source give for `COc1ccc2noc3c2c1C(=O)c1ccccc1-3` here?
**A.** inactive

**Q.** And the Potency [2]?
**A.** 112 µM (active)

**Q.** What about the Potency [4] of the same compound?
**A.** inactive

**Q.** What about the Potency [5] of the same compound?
**A.** 20 µM (active)

**Q.** With `COc1cccc2c1C(=O)c1c(O)c3c(c(O)c1C2=O)CC(O)(C(=O)CO)CC3OC1CC(N(C)C)C(O)C(C)O1` (stereo not given) as the compound, how does the Potency [6] read?
**A.** 4.61 µM (active)

**Q.** And the Potency [1]?
**A.** inactive

**Q.** What about the activation [2] of the same compound?
**A.** 8.33% [at 17.1 µM, percent relative to cAMP agonist control]

**Q.** What about the Potency [4] of the same compound?
**A.** inactive

**Q.** And the activity change, negative = inhibition [3]?
**A.** 33.3% [at 30.8 µM]

**Q.** Which outcome [7] does the source give for `O=c1oc2c3c4c(cc2c(C(F)(F)F)c1CCN1CCOCC1)CCCN4CCC3` here?
**A.** inactive

**Q.** And the Potency [8]?
**A.** > 20.6 µM

**Q.** What about the Potency [1] of the same compound?
**A.** inactive

**Q.** And the Potency [2]?
**A.** 100 µM (active)

**Q.** And the Potency [4]?
**A.** inactive

**Q.** And the Potency [5]?
**A.** 17.8 µM (active)

**Q.** With `CC1=Nc2ccccc2/C1=C\c1nc(-c2ccc(F)cc2)oc1O` as the compound, how does the Potency [6] read?
**A.** 29.1 µM (active)

**Q.** What about the Potency [1] of the same compound?
**A.** inactive

**Q.** What about the Potency [2] of the same compound?
**A.** 112 µM (active)

**Q.** What about the Potency [4] of the same compound?
**A.** inactive

**Q.** And the Potency [3]?
**A.** inactive

**Q.** And the Potency [5]?
**A.** 25.1 µM (active)

**Q.** What does the source list for `O=c1c(/C=C(\O)c2ccc(F)cc2)nc2ccccc2n1-c1ccccc1`?
**A.** Potency [6]: inactive; Potency [1]: inactive; Potency [2]: 100 µM (active); Potency [4]: inactive; Potency [3]: inactive
